This note sets out measurements from PubChem BioAssay AID588342 (National Center for Advancing Translational Sciences (NCATS), 2011).

Screen size: about 360,000 compounds; about 25,000 (6.9%) were called active. Not shown: some 9% with an inconclusive outcome. Calls follow the shape of the dose curve; as a rule, active = well fitted inhibition curve with a large enough effect; inconclusive = small, poorly fitted or top-dose-only effect; inactive = flat fitted curve, though single readings scatter. The sample as a whole holds a higher share of actives than the screen did.
Potency is read from the fitted curve at half-maximal effect.

The target in the experiment is Luciferin 4-monooxygenase (Photinus pyralis) (UniProt P08659). Description: qHTS profiling assay for firefly luciferase inhibitor/activator using purifed enzyme and Km concentrations of substrates (counterscreen for miR-21 project). Also: nearly all actives have a fitted effect of over 55% in size.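 As to activity change, negative = inhibition: plate controls were vehicle for no effect and reference inhibitor for full effect.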 The following applies: purified FLuc, luminescence inhibition; series mostly up to 57.5 µM; activity change, negative = inhibition: at the top concentration. In short, it runs like this: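 Biochemical qHTS of compounds, final roughly 60 µM downward over six points, against 10 nM purified firefly luciferase using Km concentrations of substrates (10 uM D-luciferin, 10 uM ATP) in Tris acetate pH 7.5 buffer; luminescence output.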
Luciferin 4-monooxygenase (Photinus pyralis), sequence (P08659 whole entry, looked up): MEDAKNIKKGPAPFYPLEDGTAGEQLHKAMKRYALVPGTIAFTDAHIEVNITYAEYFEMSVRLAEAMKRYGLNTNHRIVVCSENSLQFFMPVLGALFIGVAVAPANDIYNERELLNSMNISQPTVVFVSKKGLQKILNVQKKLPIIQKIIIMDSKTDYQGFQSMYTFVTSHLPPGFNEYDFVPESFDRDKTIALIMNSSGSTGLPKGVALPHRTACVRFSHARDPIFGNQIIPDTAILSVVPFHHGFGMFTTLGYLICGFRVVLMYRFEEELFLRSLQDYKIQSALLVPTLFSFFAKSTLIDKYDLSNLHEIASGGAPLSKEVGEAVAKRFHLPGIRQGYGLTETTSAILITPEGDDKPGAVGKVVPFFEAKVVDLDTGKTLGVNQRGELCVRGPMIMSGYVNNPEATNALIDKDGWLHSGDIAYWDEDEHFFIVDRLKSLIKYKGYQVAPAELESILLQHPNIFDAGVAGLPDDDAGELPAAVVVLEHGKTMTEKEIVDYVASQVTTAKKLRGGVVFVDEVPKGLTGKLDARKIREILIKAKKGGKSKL
For the compound `O=C(COC(=O)CNC(=O)c1ccccc1F)NCC(F)(F)F`, the “activity change, negative = inhibition” value was -1.88% (inactive).

Take `CCc1nc(SCC(=O)NNC(=O)c2ccc(C)cc2)c2ccccc2n1`: the “activity change, negative = inhibition” value is -2.39% (inactive).

As for `CCOC(=O)Cn1c(=O)n(-c2ccccc2OC)c2nc(-c3cccc(F)c3)nc(C(N)=O)c21`, the “activity change, negative = inhibition” value was -8.14% (inactive).

On to `Cc1ccc(NC(=O)c2oc3ccccc3c2NC(=O)Cc2cccs2)cc1`, for which the “activity change, negative = inhibition” value was 1.25% (inactive).

For `CCOc1ccccc1NC(=O)Cn1ncc2ccc([N+](=O)[O-])cc21`, the “activity change, negative = inhibition” value is -1.68% (inactive).

Consider `Cc1nc2sccn2c(=O)c1S(=O)(=O)NCCc1ccccc1`, for which the “activity change, negative = inhibition” value is 5.93% (inactive).

Take `CCc1ccc(NC(=O)CCNS(=O)(=O)c2cccs2)cc1`: the “activity change, negative = inhibition” value is -19.1% (inactive).

On to `O=C(CSc1nccn1Cc1ccc(Cl)cc1)NCc1ccccc1`, for which the “activity change, negative = inhibition” value was -9.76% (inactive).

In the case of `CCCCSc1ncnc2c1sc1nc(N3CCOCC3)c3c(c12)CCCC3`, the “activity change, negative = inhibition” value is -4.06% (inactive).

As to `CCOC(=O)c1c(C)[nH]c(CCC(=O)NCCCN2CCN(c3cccc(Cl)c3)CC2)c1C`, the “activity change, negative = inhibition” value was -6.7% (inactive).

For the compound `Cc1ccc(CC(=O)Nc2ccc(S(=O)(=O)N3CCOCC3)cc2)cc1C`, the “activity change, negative = inhibition” value was -1.84% (inactive).

`CC(=O)Nc1ccc(NC(=O)CSc2ncnc3c2cnn3Cc2ccccc2)cc1`: the “activity change, negative = inhibition” value is -2.73% (inactive).

With `CC(C)CCNC(=O)CSc1nc2ccccc2nc1Cc1ccc(Cl)cc1`, the “activity change, negative = inhibition” value was -4.71% (inactive).

On to `Cc1ccc(Nc2c(-c3ccc(C)s3)nc3ccccn23)cc1`, for which the Potency was 13.5 µM (active).

Regarding `CSc1nc(=O)c2c(n1C)NC(=O)CC2c1ccccc1OC(C)C` (configuration not stated), the “activity change, negative = inhibition” value is -0.768% (inactive).

For `CC(=O)Cn1ncc(N2CCOCC2)c(Br)c1=O`, the “activity change, negative = inhibition” value is -1.76% (inactive).

For `COC(=O)c1ccc(/C=C2/C(=O)Oc3ccccc32)cc1`, the Potency is 2.69 µM (active).

As for `Cc1cc(C)c2c(=O)[nH]c(SCC(=O)Nc3ccc(Br)cc3)nc2n1`, the “activity change, negative = inhibition” value was -9.23% (inactive).

Turning to `CCCCCCCCC(=O)NCCOc1ccccc1`, the “activity change, negative = inhibition” value is -2.85% (inactive).

`C/C(=N/Nc1nc(-c2ccccc2)c(CC(=O)O)s1)c1ccccc1`: the Potency is 5.36 µM (active).

Regarding `COc1ccc(C(=O)CSc2nnc(NC(=O)C3CC(=O)N(c4cccc(OC)c4)C3)s2)cc1` (configuration not stated), the “activity change, negative = inhibition” value was 4.63% (inactive).

Regarding `CC12CCC(=O)N1C(C(=O)Nc1ccc(F)c(F)c1F)CS2` (configuration not stated), the “activity change, negative = inhibition” value was -0.97% (inactive).

Take `CCCCN(CC(=O)Nc1cccc(S(=O)(=O)N2CCCC2)c1)Cc1nc2ccccc2c(=O)[nH]1`: the “activity change, negative = inhibition” value was -1.73% (inactive).

For the compound `COc1ccc(C(=O)Nc2ccc(-n3nncc3C(C)(C)C)cc2)cc1`, the “activity change, negative = inhibition” value is -11.1% (inactive).

Regarding `O=C(NCc1cccnc1)c1cn(-c2ccccc2)nc1-c1cccs1`, the Potency is 6.01 µM (active).

In the case of `Cc1nc2scc(-c3cccs3)c2c(=O)n1N`, the “activity change, negative = inhibition” value is -1.84% (inactive).

As to `COc1cc(SC)ccc1C(=O)N(Cc1ccccc1)c1ccccc1`, the “activity change, negative = inhibition” value was 1.81% (inactive).

Regarding `Cc1ccc(Nc2nc(N3CCOCC3)nc(N3CCOCC3)n2)cc1Cl`, the “activity change, negative = inhibition” value was -1.72% (inactive).

On to `O=C(Cn1c(-c2cccs2)cc2ccccc21)NCCc1ccc(Cl)cc1`, for which the “activity change, negative = inhibition” value is -2.8% (inactive).

`O=C(CCNC(=O)c1ccc([N+](=O)[O-])cc1)NC1CCCCC1`: the “activity change, negative = inhibition” value was -0.597% (inactive).

Take `Cc1cccc(C(=O)Nc2ccc(-c3nc4ccccc4s3)c(C)c2)c1`: the Potency was 2.69 µM (active).

`COc1cccc(CNC(=O)c2n[nH]c3ccccc23)c1`: the Potency is 26.9 µM (active).

As for `COC(=O)c1cccnc1NC(=S)NC(C)C`, the “activity change, negative = inhibition” value was -19% (inactive).

With `Cc1ccc(S(=O)(=O)N2CCCCC2)cc1C(=O)N1CCN(CCO)CC1`, the “activity change, negative = inhibition” value is 3.12% (inactive).

For the compound `CCOC(=O)C1CN(S(=O)(=O)c2ccc(F)cc2)C1`, the “activity change, negative = inhibition” value is -0.508% (inactive).

`O=C(/C=C/c1cn(-c2ccccc2)nc1-c1ccc2c(c1)OCCO2)NCCCN1CCOCC1`: the “activity change, negative = inhibition” value is -10.5% (inactive).

As for `CN(c1ccccc1)S(=O)(=O)c1cccc(NC(=O)Cc2ccc(Cl)cc2)c1`, the “activity change, negative = inhibition” value is -14.1% (inactive).

As for `CC(Oc1ccccc1[N+](=O)[O-])C(=O)N/N=C/c1ccoc1` (configuration not stated), the “activity change, negative = inhibition” value was 2.82% (inactive).

As for `CC1(c2ccc(Cl)cc2)NC(=O)N(CC(=O)c2ccc3c(c2)OCO3)C1=O` (configuration not stated), the “activity change, negative = inhibition” value is -20.5% (inactive).

Regarding `Cc1cc(C)c(-c2n[nH]c3c2C(c2ccccc2F)N(CCO)C3=O)c(O)c1` (configuration not stated), the “activity change, negative = inhibition” value was -1.58% (inactive).

For `CCCNC(=O)c1ccc(Cn2c(SCC(N)=O)nc3ccccc3c2=O)cc1`, the “activity change, negative = inhibition” value is -0.682% (inactive).

In the case of `CN(CC(=O)Nc1ccc(N2CCOCC2)cc1)CC(=O)Nc1ccccc1[N+](=O)[O-]`, the “activity change, negative = inhibition” value was 3.24% (inactive).

Take `C/C(=N\Nc1nc(Nc2ccccc2)nc(N2CCOCC2)n1)c1cccs1`: the Potency was 19 µM (active).

For `CCC1=Nc2cc(C(=O)NCC(C)c3ccccc3)ccc2Sc2ccc(C)cc21` (configuration not stated), the “activity change, negative = inhibition” value is -8.78% (inactive).

For `Cc1nn(C)cc1/C=C1\CCC/C(=C\c2cn(C)nc2C)C1=O`, the Potency was 26.9 µM (active).

As for `CC1Cc2ccccc2N1C(=O)CSc1nnc(C2CC2)n1C` (configuration not stated), the “activity change, negative = inhibition” value is 0.0229% (inactive).

`COc1ccc(Br)cc1C(=O)Nc1cccc(C)c1C`: the “activity change, negative = inhibition” value is 3.91% (inactive).

Regarding `COc1ccc2c(C)c(CCC(=O)NCc3ccc(OC)c(OC)c3)c(=O)oc2c1`, the “activity change, negative = inhibition” value is -2.04% (inactive).

`Cc1n[nH]c(=O)n1-c1ccc(C(C)C)cc1`: the “activity change, negative = inhibition” value is -3.32% (inactive).

Turning to `COc1ccc(/C=C(\C#N)c2c[nH]c3ccccc23)cc1`, the Potency is 19 µM (active).

`COC(=O)c1ccc(CSc2ccc(S(=O)(=O)N3CCCCC3)cn2)cc1`: the “activity change, negative = inhibition” value is 0.326% (inactive).

`COc1ccc(CCn2cc3c(c2-c2ccc(Br)cc2)c(=O)n(C)c(=O)n3C)cc1OC`: the “activity change, negative = inhibition” value is -4.89% (inactive).

In the case of `COc1cc(OC)c(/C=N/NC(=O)c2ccc([N+](=O)[O-])cc2)cc1Br`, the “activity change, negative = inhibition” value is -14.7% (inactive).

Take `Cc1c(C)c2ccc(OCC(=O)N3CCC(C(=O)O)CC3)c(C)c2oc1=O`: the Potency is 23.9 µM (active).

Turning to `CCCn1nnc2sc3c(c2c1=O)CCC(C)C3` (configuration not stated), the Potency is 15.1 µM (active).

Regarding `CCC(C)(C)NC(=O)CN(Cc1cccs1)C(=O)CNS(=O)(=O)c1ccc(F)cc1`, the “activity change, negative = inhibition” value was 0.549% (inactive).

In the case of `COc1ccccc1Nc1cc(C(=O)NCCCN(C)C2CCCCC2)c2ccccc2n1`, the “activity change, negative = inhibition” value is -13.2% (inactive).

With `Cc1cc2c(cc1S(=O)(=O)CCC(=O)Nc1ccc(OC(F)(F)F)cc1)OCC(=O)N2`, the “activity change, negative = inhibition” value was -15.7% (inactive).

Consider `Cc1cccc(-n2cnc(C(=O)NNC(=S)Nc3ccccc3)c2)n1`, for which the “activity change, negative = inhibition” value is -17.5% (inactive).

Take `COc1cc(Cl)ccc1Nc1ncc(C(=O)N2CCN(c3ccccc3OC)CC2)c2ccccc12`: the “activity change, negative = inhibition” value was -0.617% (inactive).

For the compound `CC(C)(C)OC(=O)NCCCCCNC(=O)c1[nH]cnc1C(=O)Nc1nccs1`, the “activity change, negative = inhibition” value was -0.773% (inactive).

Turning to `CCCCC(=O)OC1=CN(Cc2ccccc2)S(=O)(=O)c2ccccc21`, the “activity change, negative = inhibition” value is 5.5% (inactive).

In the case of `Oc1c(C(c2ccccc2Cl)N2CCOCC2)sc2nc(-c3ccco3)nn12` (configuration not stated), the “activity change, negative = inhibition” value was -18.7% (inactive).

With `Cc1ccc(C)c(S(=O)(=O)n2nc(C)c(S(=O)(=O)N3CCC(C)CC3)c2C)c1`, the “activity change, negative = inhibition” value is -16.4% (inactive).

As to `COc1ccccc1-c1noc(CSc2nc(C)cc(=O)[nH]2)n1`, the “activity change, negative = inhibition” value is -15.8% (inactive).

On to `C#CCN1CC(C)/C(=N/O)CC1C` (configuration not stated), for which the “activity change, negative = inhibition” value was 1.93% (inactive).

On to `COc1ccccc1-c1sc2ccccc2c1-c1ccc(C(C)=O)cc1`, for which the Potency was 15.1 µM (active).
